# Test results taken from article PMC7862700, “An all-to-all approach to the identification of sequence-specific readers for epigenetic DNA modifications on cytosine”.
# Assays:
# Test in all cases: DAPPL (digital affinity profiling via proximity ligation, sequencing); 10 mM Tris-HCl pH 7.5, 50 mM NaCl, 1 mM DTT, 4% glycerol, room temperature, 30 min; GST-TFs on glutathione beads, 16-mer random dsDNA library, 0.1% formaldehyde crosslink after washing; high values mean tight binding
# Details in all cases: protein: recombinant; tags: N-terminal GST; dsDNA, one strand shown
# [1] = biological target: T1, FLI1 (Homo sapiens, UniProt Q01543 1-452)
# T1 sequence: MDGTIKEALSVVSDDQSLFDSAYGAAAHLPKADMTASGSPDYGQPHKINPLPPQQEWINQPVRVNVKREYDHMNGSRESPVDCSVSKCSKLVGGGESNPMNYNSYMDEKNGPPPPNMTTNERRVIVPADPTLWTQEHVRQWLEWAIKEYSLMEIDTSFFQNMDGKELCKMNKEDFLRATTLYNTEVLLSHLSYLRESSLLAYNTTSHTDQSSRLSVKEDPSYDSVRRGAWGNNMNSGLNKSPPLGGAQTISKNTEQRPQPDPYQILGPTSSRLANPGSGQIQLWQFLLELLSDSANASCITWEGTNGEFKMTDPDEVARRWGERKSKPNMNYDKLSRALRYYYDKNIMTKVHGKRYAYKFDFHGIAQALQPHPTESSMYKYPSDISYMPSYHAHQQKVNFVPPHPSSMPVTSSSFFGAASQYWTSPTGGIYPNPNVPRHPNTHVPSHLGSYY
# Procedure, shortened: (§1)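 After expression in yeast as GST fusions, human transcription factors were bound to glutathione beads, DNA-barcoded and mixed with a tag-only sample. The pools were incubated with 200 nmole of a 16-mer random double-stranded DNA library in Tris/NaCl/DTT/glycerol buffer (30 min, room temperature), washed and crosslinked with 0.1% formaldehyde. Proximity ligation with BsaI/T4 ligase ran for 1 h at 37 °C, before PCR amplification and sequencing on an Illumina NextSeq500. Binding signal is a hexamer's read frequency for a factor divided by its frequency for the tag-only sample.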
# [2] = biological target: T2, ELK1 (Homo sapiens, UniProt P19419 1-428)
# T2 sequence: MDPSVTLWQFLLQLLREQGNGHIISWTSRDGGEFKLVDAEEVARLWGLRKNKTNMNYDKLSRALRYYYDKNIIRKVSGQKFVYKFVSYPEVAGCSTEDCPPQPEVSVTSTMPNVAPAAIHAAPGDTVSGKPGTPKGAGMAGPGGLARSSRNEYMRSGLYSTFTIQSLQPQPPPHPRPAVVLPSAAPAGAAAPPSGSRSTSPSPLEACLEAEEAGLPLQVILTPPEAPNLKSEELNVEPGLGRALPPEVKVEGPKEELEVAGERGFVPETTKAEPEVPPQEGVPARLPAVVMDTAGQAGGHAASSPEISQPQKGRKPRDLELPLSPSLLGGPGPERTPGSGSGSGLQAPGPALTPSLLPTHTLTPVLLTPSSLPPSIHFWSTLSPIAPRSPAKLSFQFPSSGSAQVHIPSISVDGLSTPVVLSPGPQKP
# Procedure, shortened: as §1
# [3] = biological target: T3, GABPA (Homo sapiens, UniProt Q06546 1-454)
# T3 sequence: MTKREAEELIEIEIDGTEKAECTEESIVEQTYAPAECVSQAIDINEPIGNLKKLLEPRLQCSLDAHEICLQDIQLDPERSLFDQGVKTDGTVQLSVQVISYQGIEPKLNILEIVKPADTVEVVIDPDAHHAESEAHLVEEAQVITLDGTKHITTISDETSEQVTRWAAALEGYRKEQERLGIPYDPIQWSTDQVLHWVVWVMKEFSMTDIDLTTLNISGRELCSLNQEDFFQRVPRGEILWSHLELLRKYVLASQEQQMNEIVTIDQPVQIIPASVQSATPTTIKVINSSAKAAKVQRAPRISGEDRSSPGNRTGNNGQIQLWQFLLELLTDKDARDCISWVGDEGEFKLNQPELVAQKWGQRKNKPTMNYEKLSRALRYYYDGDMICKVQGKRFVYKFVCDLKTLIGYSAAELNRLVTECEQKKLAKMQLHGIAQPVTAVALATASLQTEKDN
# Procedure, shortened: as §1
# [4] = biological target: T4, ERG (Homo sapiens, UniProt P11308 1-479)
# T4 sequence: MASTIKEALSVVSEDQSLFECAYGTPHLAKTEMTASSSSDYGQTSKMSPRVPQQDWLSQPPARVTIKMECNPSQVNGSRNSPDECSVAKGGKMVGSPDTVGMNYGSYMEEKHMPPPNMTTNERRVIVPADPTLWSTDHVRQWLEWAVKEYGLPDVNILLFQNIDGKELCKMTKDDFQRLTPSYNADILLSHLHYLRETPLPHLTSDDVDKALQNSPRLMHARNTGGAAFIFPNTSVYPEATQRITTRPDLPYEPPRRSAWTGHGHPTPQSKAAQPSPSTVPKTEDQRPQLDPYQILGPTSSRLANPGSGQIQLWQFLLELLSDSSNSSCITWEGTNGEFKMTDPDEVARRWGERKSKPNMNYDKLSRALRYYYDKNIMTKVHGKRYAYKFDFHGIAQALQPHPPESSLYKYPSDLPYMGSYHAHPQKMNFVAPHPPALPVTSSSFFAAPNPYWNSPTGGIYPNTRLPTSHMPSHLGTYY
# Procedure, shortened: as §1
# [5] = biological target: ELF1 (Homo sapiens, UniProt P32519 1-619)
# Chain of ELF1 (P32519 whole entry): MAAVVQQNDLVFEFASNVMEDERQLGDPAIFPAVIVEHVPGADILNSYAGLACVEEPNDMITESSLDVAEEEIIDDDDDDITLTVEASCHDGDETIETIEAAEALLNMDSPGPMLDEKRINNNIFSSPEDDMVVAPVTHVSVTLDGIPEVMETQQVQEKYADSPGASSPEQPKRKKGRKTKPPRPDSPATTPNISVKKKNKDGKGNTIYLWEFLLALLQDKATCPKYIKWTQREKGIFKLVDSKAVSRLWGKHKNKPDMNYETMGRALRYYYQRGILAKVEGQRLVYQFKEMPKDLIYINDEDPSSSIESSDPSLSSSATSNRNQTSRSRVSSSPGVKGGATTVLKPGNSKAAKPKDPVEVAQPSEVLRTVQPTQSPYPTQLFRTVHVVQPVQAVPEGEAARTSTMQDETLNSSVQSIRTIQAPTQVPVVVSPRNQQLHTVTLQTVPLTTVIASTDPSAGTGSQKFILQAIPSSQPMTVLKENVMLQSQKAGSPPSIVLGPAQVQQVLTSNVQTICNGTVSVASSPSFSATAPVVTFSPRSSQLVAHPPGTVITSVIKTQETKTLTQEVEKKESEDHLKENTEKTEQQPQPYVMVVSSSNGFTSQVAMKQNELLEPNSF
# Procedure, shortened: as §1
# [6] = biological target: T5, EHF (Homo sapiens, UniProt Q9NZC4 1-300)
# T5 sequence: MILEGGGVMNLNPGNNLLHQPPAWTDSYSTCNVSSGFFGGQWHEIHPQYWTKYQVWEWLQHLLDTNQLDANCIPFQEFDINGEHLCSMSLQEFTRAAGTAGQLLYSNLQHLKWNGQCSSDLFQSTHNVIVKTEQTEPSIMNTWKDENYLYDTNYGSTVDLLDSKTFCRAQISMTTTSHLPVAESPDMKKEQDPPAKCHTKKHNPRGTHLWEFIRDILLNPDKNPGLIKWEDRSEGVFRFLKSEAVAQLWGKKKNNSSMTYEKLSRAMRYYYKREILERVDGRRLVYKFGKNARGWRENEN
# Procedure, shortened: as §1
# [7] = biological target: SPI1 (Homo sapiens, UniProt P17947 1-270)
# Procedure, shortened: as §1
# [8] = biological target: SPIB (Homo sapiens, UniProt Q01892 1-262)
# Chain of SPIB (Q01892 whole entry): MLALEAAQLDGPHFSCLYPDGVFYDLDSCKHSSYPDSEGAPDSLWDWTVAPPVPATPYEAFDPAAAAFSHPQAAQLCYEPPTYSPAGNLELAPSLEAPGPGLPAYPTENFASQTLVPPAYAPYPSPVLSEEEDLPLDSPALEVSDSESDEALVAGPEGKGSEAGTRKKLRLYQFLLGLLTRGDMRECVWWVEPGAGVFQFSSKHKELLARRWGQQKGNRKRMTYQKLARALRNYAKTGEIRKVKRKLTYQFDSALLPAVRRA
# Procedure, shortened: as §1
# [9] = biological target: T6, ELK3 (Homo sapiens, UniProt P41970 1-407)
# T6 sequence: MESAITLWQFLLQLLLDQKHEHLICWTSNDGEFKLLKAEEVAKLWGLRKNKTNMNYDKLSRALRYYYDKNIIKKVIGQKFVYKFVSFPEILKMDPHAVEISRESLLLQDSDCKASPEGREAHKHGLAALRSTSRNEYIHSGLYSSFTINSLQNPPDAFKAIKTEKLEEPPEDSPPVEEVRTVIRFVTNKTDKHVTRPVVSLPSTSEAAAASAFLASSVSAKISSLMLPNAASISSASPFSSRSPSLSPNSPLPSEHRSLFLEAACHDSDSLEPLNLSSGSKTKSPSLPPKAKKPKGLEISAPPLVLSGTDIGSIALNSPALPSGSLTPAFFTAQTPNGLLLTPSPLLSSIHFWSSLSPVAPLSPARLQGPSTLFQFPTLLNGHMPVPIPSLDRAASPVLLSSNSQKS
# Procedure, shortened: as §1
# [10] = biological target: T7, FEV (Homo sapiens, UniProt Q99581 1-238)
# T7 sequence: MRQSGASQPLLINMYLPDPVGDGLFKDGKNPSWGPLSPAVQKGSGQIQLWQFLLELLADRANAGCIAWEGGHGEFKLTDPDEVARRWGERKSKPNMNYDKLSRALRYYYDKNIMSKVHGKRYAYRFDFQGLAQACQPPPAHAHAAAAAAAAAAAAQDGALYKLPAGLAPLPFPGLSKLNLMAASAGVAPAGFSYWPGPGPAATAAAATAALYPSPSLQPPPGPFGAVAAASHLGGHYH
# Procedure, shortened: as §1
# [11] = biological target: ETV5 (Homo sapiens, UniProt P41161 1-510)
# Chain of ETV5 (P41161 whole entry): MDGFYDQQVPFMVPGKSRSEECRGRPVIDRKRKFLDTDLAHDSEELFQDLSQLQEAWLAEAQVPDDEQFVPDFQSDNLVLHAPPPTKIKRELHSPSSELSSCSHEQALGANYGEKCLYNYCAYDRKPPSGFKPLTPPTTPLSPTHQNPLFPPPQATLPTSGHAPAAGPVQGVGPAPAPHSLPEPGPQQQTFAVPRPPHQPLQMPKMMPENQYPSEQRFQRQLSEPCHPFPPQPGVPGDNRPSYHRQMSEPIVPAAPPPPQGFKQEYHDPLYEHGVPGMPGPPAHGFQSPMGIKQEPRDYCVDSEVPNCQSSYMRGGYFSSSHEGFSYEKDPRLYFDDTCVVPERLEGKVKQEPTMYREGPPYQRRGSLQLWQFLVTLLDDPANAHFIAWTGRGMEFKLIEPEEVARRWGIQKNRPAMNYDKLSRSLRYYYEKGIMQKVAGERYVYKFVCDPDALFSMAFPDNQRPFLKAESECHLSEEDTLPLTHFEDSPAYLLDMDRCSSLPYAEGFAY
# Procedure, shortened: as §1
# [12] = biological target: T8, SPIC (Homo sapiens, UniProt Q8N5J4 1-248)
# T8 sequence: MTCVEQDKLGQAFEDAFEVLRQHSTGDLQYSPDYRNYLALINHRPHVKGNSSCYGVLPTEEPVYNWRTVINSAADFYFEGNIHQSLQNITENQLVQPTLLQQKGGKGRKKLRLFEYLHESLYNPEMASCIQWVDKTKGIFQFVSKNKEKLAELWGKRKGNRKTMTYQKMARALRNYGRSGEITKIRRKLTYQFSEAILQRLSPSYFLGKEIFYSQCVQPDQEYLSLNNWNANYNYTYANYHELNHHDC
# Procedure, shortened: as §1
# [13] = biological target: ELF4 (Homo sapiens, UniProt Q99607 1-663)
# Chain of ELF4 (Q99607 whole entry): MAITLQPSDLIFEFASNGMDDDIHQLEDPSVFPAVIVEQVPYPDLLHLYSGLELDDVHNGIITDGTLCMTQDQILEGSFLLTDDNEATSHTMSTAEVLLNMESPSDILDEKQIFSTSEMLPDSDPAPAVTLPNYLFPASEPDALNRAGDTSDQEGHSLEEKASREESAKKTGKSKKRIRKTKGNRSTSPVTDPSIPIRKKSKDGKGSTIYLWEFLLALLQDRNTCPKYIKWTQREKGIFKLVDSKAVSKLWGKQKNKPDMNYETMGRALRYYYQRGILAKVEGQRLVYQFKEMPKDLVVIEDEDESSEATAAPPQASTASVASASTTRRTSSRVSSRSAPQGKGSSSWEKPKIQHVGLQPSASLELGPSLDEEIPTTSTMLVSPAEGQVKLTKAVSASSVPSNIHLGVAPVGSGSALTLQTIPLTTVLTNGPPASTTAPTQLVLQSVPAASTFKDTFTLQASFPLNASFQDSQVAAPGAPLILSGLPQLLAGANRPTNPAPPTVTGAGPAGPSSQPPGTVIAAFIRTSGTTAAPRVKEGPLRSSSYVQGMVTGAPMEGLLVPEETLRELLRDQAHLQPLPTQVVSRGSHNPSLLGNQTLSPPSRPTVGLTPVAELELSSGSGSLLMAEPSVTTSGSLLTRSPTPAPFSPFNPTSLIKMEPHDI
# Procedure, shortened: as §1
# [14] = biological target: T9, ELK4 (Homo sapiens, UniProt P28324-2 1-405)
# T9 sequence: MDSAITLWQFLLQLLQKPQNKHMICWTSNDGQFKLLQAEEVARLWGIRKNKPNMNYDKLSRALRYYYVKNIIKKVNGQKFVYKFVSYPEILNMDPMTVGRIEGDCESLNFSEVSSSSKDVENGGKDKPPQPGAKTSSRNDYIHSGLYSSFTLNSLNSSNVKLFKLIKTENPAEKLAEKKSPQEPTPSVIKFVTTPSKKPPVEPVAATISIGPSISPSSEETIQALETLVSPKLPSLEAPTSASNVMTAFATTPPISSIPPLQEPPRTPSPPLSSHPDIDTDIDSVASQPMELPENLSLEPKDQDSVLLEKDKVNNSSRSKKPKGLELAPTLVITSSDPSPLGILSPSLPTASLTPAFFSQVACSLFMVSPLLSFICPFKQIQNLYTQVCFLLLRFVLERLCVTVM
# Procedure, shortened: as §1
# [15] = biological target: T10, ETV2 (Homo sapiens, UniProt O00321 1-342)
# T10 sequence: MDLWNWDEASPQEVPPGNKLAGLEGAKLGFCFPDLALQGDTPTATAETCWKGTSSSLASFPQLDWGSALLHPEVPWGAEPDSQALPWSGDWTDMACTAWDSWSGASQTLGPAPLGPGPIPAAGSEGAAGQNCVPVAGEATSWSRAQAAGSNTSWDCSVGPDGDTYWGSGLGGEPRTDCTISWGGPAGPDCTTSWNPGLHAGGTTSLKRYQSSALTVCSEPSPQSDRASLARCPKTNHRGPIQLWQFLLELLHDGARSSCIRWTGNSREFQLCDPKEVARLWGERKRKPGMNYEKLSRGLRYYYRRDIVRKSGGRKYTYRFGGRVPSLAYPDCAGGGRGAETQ
# Procedure, shortened: as §1
# [16] = biological target: T11, ELF3 (Homo sapiens, UniProt P78545 1-371)
# T11 sequence: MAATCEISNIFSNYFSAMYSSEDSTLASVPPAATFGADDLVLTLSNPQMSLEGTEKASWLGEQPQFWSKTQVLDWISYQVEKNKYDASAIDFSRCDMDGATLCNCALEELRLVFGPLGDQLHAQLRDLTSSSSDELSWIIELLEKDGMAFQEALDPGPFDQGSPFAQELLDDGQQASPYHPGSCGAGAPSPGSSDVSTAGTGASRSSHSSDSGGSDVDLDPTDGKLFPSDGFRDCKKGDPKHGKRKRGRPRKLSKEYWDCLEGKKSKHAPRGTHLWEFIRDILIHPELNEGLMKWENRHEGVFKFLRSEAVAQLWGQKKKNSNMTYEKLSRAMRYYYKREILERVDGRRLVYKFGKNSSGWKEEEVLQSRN
# Procedure, shortened: as §1
# [17] = biological target: ETV1 (Homo sapiens, UniProt P50549 1-477)
# Chain of ETV1 (P50549 whole entry): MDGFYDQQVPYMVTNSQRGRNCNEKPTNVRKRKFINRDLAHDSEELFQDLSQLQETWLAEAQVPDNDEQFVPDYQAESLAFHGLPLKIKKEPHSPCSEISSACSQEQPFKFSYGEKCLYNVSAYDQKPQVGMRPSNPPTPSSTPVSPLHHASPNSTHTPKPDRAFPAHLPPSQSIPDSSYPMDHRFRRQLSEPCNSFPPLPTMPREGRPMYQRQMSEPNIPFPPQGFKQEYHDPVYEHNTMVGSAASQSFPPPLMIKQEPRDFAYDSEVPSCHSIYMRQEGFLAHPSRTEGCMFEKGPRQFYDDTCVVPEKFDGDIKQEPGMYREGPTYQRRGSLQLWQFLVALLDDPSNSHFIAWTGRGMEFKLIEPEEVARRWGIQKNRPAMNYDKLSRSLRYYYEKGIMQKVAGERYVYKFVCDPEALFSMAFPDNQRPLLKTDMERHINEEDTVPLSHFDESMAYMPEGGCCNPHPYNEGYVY
# Procedure, shortened: as §1
Sequence,binding signal [1],binding signal [2],binding signal [3],binding signal [4],binding signal [5],binding signal [6],binding signal [7],binding signal [8],binding signal [9],binding signal [10],binding signal [11],binding signal [12],binding signal [13],binding signal [14],binding signal [15],binding signal [16],binding signal [17]
CGTACC,"1.24 fold enrichment (6-mer frequency, TF over GST control)","1.15 fold enrichment (6-mer frequency, TF over GST control)","1.18 fold enrichment (6-mer frequency, TF over GST control)","1.12 fold enrichment (6-mer frequency, TF over GST control)","1.15 fold enrichment (6-mer frequency, TF over GST control)","1.15 fold enrichment (6-mer frequency, TF over GST control)","1.14 fold enrichment (6-mer frequency, TF over GST control)","1.12 fold enrichment (6-mer frequency, TF over GST control)","1.21 fold enrichment (6-mer frequency, TF over GST control)","1.19 fold enrichment (6-mer frequency, TF over GST control)","1.17 fold enrichment (6-mer frequency, TF over GST control)","1.14 fold enrichment (6-mer frequency, TF over GST control)","1.17 fold enrichment (6-mer frequency, TF over GST control)","1.18 fold enrichment (6-mer frequency, TF over GST control)","1.15 fold enrichment (6-mer frequency, TF over GST control)","1.25 fold enrichment (6-mer frequency, TF over GST control)","1.26 fold enrichment (6-mer frequency, TF over GST control)"
TGTGCA,"1 fold enrichment (6-mer frequency, TF over GST control)","1.09 fold enrichment (6-mer frequency, TF over GST control)","1.08 fold enrichment (6-mer frequency, TF over GST control)","1.16 fold enrichment (6-mer frequency, TF over GST control)","1.08 fold enrichment (6-mer frequency, TF over GST control)","1.14 fold enrichment (6-mer frequency, TF over GST control)","1.08 fold enrichment (6-mer frequency, TF over GST control)","1.18 fold enrichment (6-mer frequency, TF over GST control)",,"1.1 fold enrichment (6-mer frequency, TF over GST control)","1.15 fold enrichment (6-mer frequency, TF over GST control)","1.38 fold enrichment (6-mer frequency, TF over GST control)","1.11 fold enrichment (6-mer frequency, TF over GST control)","1.09 fold enrichment (6-mer frequency, TF over GST control)","1.01 fold enrichment (6-mer frequency, TF over GST control)","1.09 fold enrichment (6-mer frequency, TF over GST control)","1.05 fold enrichment (6-mer frequency, TF over GST control)"
AGCGAC,"1.09 fold enrichment (6-mer frequency, TF over GST control)","1.15 fold enrichment (6-mer frequency, TF over GST control)","1.09 fold enrichment (6-mer frequency, TF over GST control)","1.23 fold enrichment (6-mer frequency, TF over GST control)","1.17 fold enrichment (6-mer frequency, TF over GST control)","1.23 fold enrichment (6-mer frequency, TF over GST control)","1.06 fold enrichment (6-mer frequency, TF over GST control)","1.16 fold enrichment (6-mer frequency, TF over GST control)","1.04 fold enrichment (6-mer frequency, TF over GST control)","1.19 fold enrichment (6-mer frequency, TF over GST control)","1.13 fold enrichment (6-mer frequency, TF over GST control)","1.19 fold enrichment (6-mer frequency, TF over GST control)","1.19 fold enrichment (6-mer frequency, TF over GST control)","1.25 fold enrichment (6-mer frequency, TF over GST control)","1.22 fold enrichment (6-mer frequency, TF over GST control)","1.01 fold enrichment (6-mer frequency, TF over GST control)","1.12 fold enrichment (6-mer frequency, TF over GST control)"
